Results published in the supplement of paper PMC7411054.
Where a name gives a salt, the structure may show the parent alone.

Key:
Test in all cases: phenotypically active (imaging signature differs from DMSO and reproducible) at any of 0.3-9 uM (binary (1 = active, 0 = inactive)); higher = active
Conditions in all cases: treatment time: 24 h
[1] = test system: A549-ACTB-RAB5A
Method in brief: (§1)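 The reporter lines, fifteen in total and built by gene editing in A549, HepG2 and WPMY1 cells, used BFP for segmentation alongside GFP and RFP/FusionRed markers. Each was treated at 0.3, 1, 3 or 9 µM for 24 h in four wells and then imaged live, with live-cell features normalised to solvent control wells. Deviation meant ≥3 of 4 wells beyond the 95th percentile of control Euclidean distances; reproducibility meant a median replicate Pearson correlation above the 95th percentile of non-replicates. Only conditions meeting both were scored as phenotypically active.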

[2] = test system: A549-CANX-COX4
Method in brief: as §1

[3] = test system: A549-GM130-SQSTM1
Method in brief: as §1

[4] = test system: A549-TP53BP1-CLTA
Method in brief: as §1

[5] = test system: A549-TUBA1B-RELA
Method in brief: as §1

[6] = test system: HepG2-ACTB-RAB5A
Method in brief: as §1

[7] = test system: HepG2-CANX-COX4
Method in brief: as §1

[8] = test system: HepG2-GM130-SQSTM1
Method in brief: as §1

[9] = test system: HepG2-TP53BP1-CLTA
Method in brief: as §1

[10] = test system: HepG2-TUBA1B-RELA
Method in brief: as §1

[11] = test system: WPMY1-ACTB-RAB5A
Method in brief: as §1

[12] = test system: WPMY1-CANX-COX4
Method in brief: as §1

[13] = test system: WPMY1-GM130-SQSTM1
Method in brief: as §1

[14] = test system: WPMY1-TP53BP1-CLTA
Method in brief: as §1

[15] = test system: WPMY1-TUBA1B-RELA
Method in brief: as §1

Measured: phenotypically active

CC1=NN(c2ccc(C(=O)O)cc2)C(=O)/C1=C\c1ccc(-c2cc(C)c(C)cc2[N+](=O)[O-])o1
inactive: [1] 0 | [2] 0 | [3] 0 | [4] 0 | [5] 0 | [6] 0 | [7] 0 | [8] 0 | [9] 0 | [10] 0 | [11] 0 | [12] 0 | [13] 0 | [14] 0 | [15] 0

CCC(CC)(NC(=O)C(C)C)C(=O)N[C@@H](CCCNC(=N)N)C(=O)NC1(C(=O)NC(c2ccc(F)cc2)c2ccc(F)cc2)CCCC1
inactive: [1] 0 | [2] 0 | [3] 0 | [4] 0 | [5] 0 | [6] 0 | [7] 0 | [8] 0 | [9] 0 | [10] 0 | [11] 0 | [12] 0 | [13] 0 | [14] 0 | [15] 0

Cc1ccc2ccc(C(Nc3ccccc3)c3ccccc3)c(O)c2n1 (stereo not given)
inactive: [1] 0 | [2] 0 | [3] 0 | [4] 0 | [5] 0 | [6] 0 | [7] 0 | [8] 0 | [9] 0 | [10] 0 | [11] 0 | [12] 0 | [13] 0 | [14] 0 | [15] 0

NS(=O)(=O)c1cc2c(cc1Cl)N=CNS2(=O)=O [chlorothiazide]
inactive: [1] 0 | [2] 0 | [3] 0 | [4] 0 | [5] 0 | [6] 0 | [7] 0 | [8] 0 | [9] 0 | [10] 0 | [11] 0 | [12] 0 | [13] 0 | [14] 0 | [15] 0

CC1=CC(=O)C2=C(C)CC[C@@H]3[C@H](OC(=O)[C@H]3C)[C@@H]12 [Leucomisine]
inactive: [1] 0 | [2] 0 | [3] 0 | [4] 0 | [5] 0 | [6] 0 | [7] 0 | [8] 0 | [9] 0 | [10] 0 | [11] 0 | [12] 0 | [13] 0 | [14] 0 | [15] 0

O=C(Nc1cccnn1)N1CCN(c2nccc(-c3ccc(F)c(F)c3)n2)CC1
inactive: [1] 0 | [2] 0 | [3] 0 | [4] 0 | [5] 0 | [6] 0 | [7] 0 | [8] 0 | [9] 0 | [10] 0 | [11] 0 | [12] 0 | [13] 0 | [14] 0 | [15] 0

CC(C(=O)Nc1cccc(/N=C/c2c(O)ccc3ccccc23)c1)c1ccccc1 (stereo not given) [Salermide]
inactive: [1] 0 | [2] 0 | [3] 0 | [4] 0 | [5] 0 | [6] 0 | [7] 0 | [8] 0 | [9] 0 | [10] 0 | [11] 0 | [12] 0 | [13] 0 | [14] 0 | [15] 0

O=C(O)[C@H](Cc1c[nH]c2ccccc12)N1C(=O)c2ccccc2C1=O
inactive: [1] 0 | [2] 0 | [3] 0 | [4] 0 | [5] 0 | [6] 0 | [7] 0 | [8] 0 | [9] 0 | [10] 0 | [11] 0 | [12] 0 | [13] 0 | [14] 0 | [15] 0

CC(=O)N1CCN(C)CC1 [1-Acetyl-4-methylpiperazine hydrochloride]
inactive: [1] 0 | [2] 0 | [3] 0 | [4] 0 | [5] 0 | [6] 0 | [7] 0 | [8] 0 | [9] 0 | [10] 0 | [11] 0 | [12] 0 | [13] 0 | [14] 0 | [15] 0

CC(=O)Nc1nnc(S(N)(=O)=O)s1 [acetazolamide]
inactive: [1] 0 | [2] 0 | [3] 0 | [4] 0 | [5] 0 | [6] 0 | [7] 0 | [8] 0 | [9] 0 | [10] 0 | [11] 0 | [12] 0 | [13] 0 | [14] 0 | [15] 0

Nc1ncnc2c1c(-c1ccc(Cl)cc1)nn2-c1cccc(-c2cnnn2Cc2cccc(-c3ccccc3)c2)c1
inactive: [1] 0 | [2] 0 | [3] 0 | [4] 0 | [5] 0 | [6] 0 | [7] 0 | [8] 0 | [9] 0 | [10] 0 | [11] 0 | [12] 0 | [13] 0 | [14] 0 | [15] 0

N=C(N)Nc1nc(CSCCC(=N)NS(N)(=O)=O)cs1 [famotidine]
inactive: [1] 0 | [2] 0 | [3] 0 | [4] 0 | [5] 0 | [6] 0 | [7] 0 | [8] 0 | [9] 0 | [10] 0 | [11] 0 | [12] 0 | [13] 0 | [14] 0 | [15] 0
